Measurements from PubChem BioAssay AID489008 (National Center for Advancing Translational Sciences (NCATS), 2010).
Results filed as inconclusive are left out. Activity calls are given as the source filed them. Calls come from the whole dose curve; as a rule, active = well fitted inhibition curve with a large enough effect; inconclusive = small, poorly fitted or top-dose-only effect; inactive = flat fitted curve, though single readings scatter.

These compounds were tested against Ferritin light chain (Equus caballus) (UniProt P02791) (assay: Confirmation Assay for Identification of Novel General Anesthetics). Settings: apoferritin 1-aminoanthracene fluorescence displacement.
Ferritin light chain (Equus caballus), sequence (P02791 2-175 limits assumed): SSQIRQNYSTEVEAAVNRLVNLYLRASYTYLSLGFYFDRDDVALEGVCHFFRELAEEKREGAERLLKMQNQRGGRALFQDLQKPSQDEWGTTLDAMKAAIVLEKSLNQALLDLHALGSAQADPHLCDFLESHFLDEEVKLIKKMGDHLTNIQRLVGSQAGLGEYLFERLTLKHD
Source text: Anesthetic development has remained a largely empirical process. There are growing concerns about the cognitive effects of known general anesthetics and acceleration of the onset of neurodegenerative disease. The compounds' toxicity and multiple specific binding targets in the mammalian brain [4] has made them less attractive as drug leads. In this assay, a GABAergic mimetic model system, apoferritin and a profluorescent 1-aminoanthracene ligand (1-AMA), was used to construct a competitive binding assay for identification of novel general anesthetics. The assay was validated for 1-AMA using other known anesthetics, such as isoflurane (CID:3763) and propofol (CID: 4943), [6]. This particular BioAssay is a confirmation of followup compounds from primary screen AID:485281.
[1] S.L. Bianchi, T. Tran, C. Liu, S. Lin, Y. Li, J.M. Keller, R.G. Eckenhoff, and M.F. Eckenhoff, Brain and behavior changes in 12-month-old Tg2576 and nontransgenic mice exposed to anesthetics. Neurobiol Aging 29 (2008) 1002-10.
[2] Z. Xie, Y. Dong, U. Maeda, R.D. Moir, W. Xia, D.J. Culley, G. Crosby, and R.E. Tanzi, The inhalation anesthetic isoflurane induces a vicious cycle of apoptosis and amyloid beta-protein accumulation. J Neurosci 27 (2007) 1247-54.
[3] P. Honegger, and J.M. Matthieu, Selective toxicity of the general anesthetic propofol for GABAergic neurons in rat brain cell cultures. J Neurosci Res 45 (1996) 631-6.
[4] M.F. Eckenhoff, K. Chan, and R.G. Eckenhoff, Multiple specific binding targets for inhaled anesthetics in the mammalian brain. J Pharmacol Exp Ther 300 (2002) 172-9.
[5] C.A. Butts, J. Xi, G. Brannigan, A.A. Saad, S.P. Venkatachalan, R.A. Pearce, M.L. Klein, R.G. Eckenhoff, and I.J. Dmochowski, Identification of a fluorescent general anesthetic, 1-aminoanthracene. Proc Natl Acad Sci U S A 106 (2009) 6501-6.
[6] W.A. Lea, J. Xi, A. Jadhav, L. Lu, C.P. Austin, A. Simeonov, and R.G. Eckenhoff, A high-throughput approach for identification of novel general anesthetics. PLoS One 4 (2009) e7150.
Source: NIH Chemical Genomics Center [NCGC]
Assay Submitter: Roderic Eckenhoff, University of Pennsylvania
Screening Center PI: Christopher P. Austin, NIH
Probe Development: NIH Chemical Genomics Center [NCGC]
Three uL of reagents (free 1-AMA (50% saturated solution of 1-aminoanthracene
in PBS) in columns 3, 4 as negative control and 1-AMA/apoferritin mixture (10 uM horse-spleen apoferritin in 50% saturated 1-aminoanthracene in PBS) in columns 1, 2, 5-48) was dispensed into 1536-well Greiner black assay plates. Compounds (23 nL) were transferred via Kalypsys pintool equipped with 1,536-pin array (10 nL slotted pins, V&P Scientific, San Diego, CA). Titration of the positive control, propofol, were delivered via pin transfer from separate control plates to the 2nd column of each assay plate. The starting concentration of the control, dissolved in DMSO, was at 160 mM, followed by two-fold dilution points in duplicate, for a total of 16 concentrations. The plates were incubated for 10 min at room temperature, and then read on an EnVision HTS multilabel reader (Perkin-Elmer, Waltham, MA) (end point read, 3 min/plate) using Fura2 BFP excitation filter (380 nm, bandwidth 10 nm) and fluorescein emission filter (535 nm, bandwidth 25 nm) set. A LANCE/DELFIA dichroic mirror with a cutoff wavelength at 400 nm was used to maximize signal accuracy and strength. Vehicle-only plates, with DMSO being pin-transferred to the entire column 5-48 compound area, were inserted uniformly at the beginning and the end of each library in order to monitor for and record any shifts in the background. Activity was computed as the normalized fluorescence response relative to free 1-AMA and 1-AMA/apoferritin complex values. Concentration-effect relationships were derived by using curve fitting algorithms developed in-house (http://ncgc.nih.gov/pub/openhts/). […]
Note: nearly all actives have a fitted effect of over 40% in size.
Potency is the fitted concentration of half-maximal effect.

Potency, active:
O=C1CC(C2CCCO2)C(=O)N1c1cccc(Cl)c1 (stereo not given) 14.1 µM
COc1ccc(/C=N/NC(=O)CC(=O)NC2CCCCC2)cc1 6.31 µM
Cc1ccc(F)c(NC(=O)CCc2ccccc2)c1 15.8 µM
Cc1ccc(-c2ccc(=O)n(Cc3ccc(F)cc3)n2)cc1 35.5 µM
O=C(OCC(=O)C12CC3CC(CC(C3)C1)C2)c1ccccn1 14.1 µM
Fc1ccc(NCc2ccccc2F)cc1Cl 14.1 µM
CC(NC(=O)COC(=O)C1=COCCO1)C12CC3CC(CC(C3)C1)C2 (stereo not given) 14.1 µM
NC(=O)Nc1ccc(Oc2ncc(C(F)(F)F)cc2Cl)cc1 7.08 µM
Nc1nnc(SCC(=O)NC23CC4CC(CC(C4)C2)C3)s1 7.94 µM
CC1=CCC2C(=O)N(c3ccc(C)cc3)C(=O)C2C1 (stereo not given) 10 µM
O=S(=O)(NCCCc1ccccc1)c1ccc(F)c(F)c1 17.8 µM
Cc1csc(Nc2ccccc2)n1 35.5 µM
O=C(Nc1cccc(Cl)c1)OCc1cncs1 15.8 µM
O=C(CSc1ccc(F)cc1)NC12CC3CC(CC(C3)C1)C2 15.8 µM
Cc1cccc(N(C(=O)Nc2ccccc2)C2=NCC(C)S2)c1 (stereo not given) 25.1 µM
O=C(NC1CCCCCCC1)c1cc(COc2ccc3ncccc3c2)on1 12.6 µM
O=C(Nc1ccc(Cl)c(Cl)c1)OCc1cncs1 28.2 µM
O=C(Nc1ccc(Br)cc1)N1CCCCCC1 25.1 µM
O=[N+]([O-])c1ccc(CNc2ccc(Cl)cc2)s1 22.4 µM
O=C(COc1ccccc1Cl)N1CCCCCCC1 15.8 µM
CC1(c2ccc(NC(=O)c3ccccc3F)cc2)CC1(Cl)Cl (stereo not given) 12.6 µM
Cc1csc(SCC(=O)NC23CC4CC(CC(C4)C2)C3)n1 15.8 µM
Cc1ccc(Cn2cccc(NC(=O)NCc3ccccc3)c2=O)cc1 7.08 µM
Cc1ccc(CNc2ccc(CNc3ncn[nH]3)cc2)cc1 20 µM
Nc1nnc(CCC2CCCCC2)s1 10 µM
CC1CCCN(C(=O)Cc2cccc3ccccc23)C1 (stereo not given) 31.6 µM
Cc1ccc(-c2ccc(=O)n(CC(=O)NCc3ccco3)n2)cc1 11.2 µM
CC(=O)Nc1ncc(Cc2cc(Cl)ccc2Cl)s1 15.8 µM
O=C(CC1SCCNC1=O)Nc1ccc(Cl)c(Cl)c1 (stereo not given) 20 µM
C=Cc1ccc(Cn2nc(-c3ccc(C)cc3)ccc2=O)cc1 17.8 µM
O=C(NC1CCCCCCC1)c1ccc(Br)o1 17.8 µM
O=C1CCCc2ccccc2N1Cc1ccccc1Cl 15.8 µM
N#CCc1ccc(Oc2ncc(C(F)(F)F)cc2Cl)cc1 17.8 µM
O=C(COC(=O)c1ccccn1)NC12CC3CC(CC(C3)C1)C2 7.94 µM
O=C(Cc1ccccc1)N1CCc2ccccc21 14.1 µM
CCN1C(=O)N(c2ccc(Cl)cc2)C(C)=CC1(C)C 35.5 µM
CC(=O)c1cccc(NC(=O)CCC2CCCC2)c1 28.2 µM
Nc1c(C(=O)NCc2ccccc2)nnn1Cc1cccc(Cl)c1 3.98 µM
CC(NC(=O)c1ccc(Br)o1)C1CC2CCC1C2 (stereo not given) 8.91 µM
Cc1cccc(OCCC(=O)OCC(=O)N2CCc3ccccc32)c1 10 µM
